Experimental findings from PubChem BioAssay (NCATS) are described below.

Test [1] has as its target T1, Hexokinase-4 (Homo sapiens) + Glucokinase regulatory protein (Homo sapiens) (UniProt P35557+Q14397). The test is described as follows: qHTS assay for inhibitors of recombinant human GCK-GKRP interaction: ADP-Glo assay (AID 743206).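 Also: plate controls were DMSO plus enzyme for no effect and no enzyme for full effect.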 The gist of the method: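 GST-GCK and FLAG-GKRP (15 nM each in the dispensed mix, with 2 uM S6P) react with 0.4 mM ATP and 5 mM glucose (final) in Hepes pH 7.6 for 60 min at room temperature. ADP is measured by ADP-Glo luminescence.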

The target in test [2] is T1, Hexokinase-4 (Homo sapiens) + Glucokinase regulatory protein (Homo sapiens). The test is described as follows: qHTS assay for inhibitors of recombinant human GCK-GKRP interaction: HTRF assay (AID 743207).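 Also: 0% = DMSO with GCK present and -100% = DMSO wells lacking GCK.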 The gist of the method:
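5 nM GST-GCK + 5 nM FLAG-GKRP + 2 uM S6P, pH 7.1 buffer (25 mM Hepes, 2 mM MgCl2, 25 mM KCl, 1 mM DTT, Tween/BSA); pin-transferred cpd; anti-FLAG XL665/anti-GST K; 60 min RT; HTRF.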
(In general: qHTS replaces the single test concentration by a dilution series.)

Test [3] in a line: qHTS Assay for Identifying Gametocytocidal Compounds (AID 743244). Also: potency is read from the fitted curve at half-maximal effect.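 As to max response: % is scaled to controls: 0 for no effect and ±100 for the full control effect; actives lower the fluorescent signal which means gametocytes are killed.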 The settings on record: P. falciparum 3D7 stage III-V gametocytes, alamarBlue, 72 h; max response: stronger effect = lower value. The gist of the method: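 Viability read-out was resazurin reduction (alamarBlue, 24 h) measured at Ex 525/Em 598 nm. Beforehand, late-stage (III-V) 3D7 P. falciparum gametocytes at 20,000 cells/well were incubated with compound 72 h at 37C under 5% CO2.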

The nature of test [4]: qHTS assay for measurement of the activity of small molecule inhibitors on Zika virus induced Caspase-3 activity in human iPSC derived neural progenitor cells (hNPCs) (AID 1224857). Also: % of control where 0% means no effect; nearly all actives have a fitted effect of over 65% in size. The gist of the method:
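Percent inhibition of virus-induced caspase-3/7 luminescence (Caspase-Glo), scaled between uninfected cells and Zika-infected cells. hNPCs received compound 1 hr before ZIKV at 2 FFU/cell, with 6 hours infection at 37 C.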

Test [5] can be described thus: qHTS assay for measurement of the activity of small molecule inhibitors on Zika virus induced Caspase-3 activity in human astrocytoma cells (AID 1224859).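 Also: plate controls were ZIKV-infected untreated cells for no effect and uninfected cells for full effect.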 The gist of the method: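 Luminescent caspase-3/7 read-out (30 min reagent, room temperature) in human SNB-19 cells infected 6 h with ZIKV (2 FFU/cell) after 1 h compound pre-incubation; Data were normalised to uninfected and infected wells.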

Test [6] can be described thus: Natriuretic polypeptide receptor (hNpr1) antagonism - Pilot counterscreen GloSensor control cell line (AID 1347045; calls by dose curve; also: potency is read from the fitted curve at half-maximal effect). The gist of the method:
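HEK293 cells carrying the GloSensor cGMP sensor (GIP/pGS-40F) were loaded with 2% GloSensor reagent for 2 h, exposed to compounds for 30 min, and then stimulated with 50 uM sodium nitroprusside for 20 min at room temperature.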

Test [7] has as its target Atrial natriuretic peptide receptor 1 (Homo sapiens) (UniProt P16066). The test is described as follows: Natriuretic polypeptide receptor (hNpr1) antagonism - Pilot screen (AID 1347049; calls by dose curve;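 also: agonist-evoked cGMP luminescence read 20 min after hNppA addition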; also: potency is read from the fitted curve at half-maximal effect). The gist of the method:
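HEK293 cells expressing hNpr1 and GloSensor cGMP luciferase, 1500/well, loaded with 2% GloSensor reagent 2 h, compound 30 min at room temperature; luminescence read before and 20 min after 0.1 nM hNppA stimulation.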

For test [8], the target named is Atrial natriuretic peptide receptor 2 (Homo sapiens) (UniProt P20594). The test is described as follows: Natriuretic polypeptide receptor (hNpr2) antagonism - Pilot subtype selectivity assay (AID 1347050; calls by dose curve; also: potency is read from the fitted curve at half-maximal effect). The gist of the method: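 HEK293 cells expressing hNpr2 and a GloSensor cGMP luciferase sensor, 1500/well, preloaded 2 h with 2% GloSensor reagent, compound 30 min, then 1 nM hNppC for 20 min. Antagonism from luminescence after versus baseline pre-read; LOPAC in 1:5 titrations.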
Sequence of Atrial natriuretic peptide receptor 2 (Homo sapiens) (P20594 whole entry, looked up): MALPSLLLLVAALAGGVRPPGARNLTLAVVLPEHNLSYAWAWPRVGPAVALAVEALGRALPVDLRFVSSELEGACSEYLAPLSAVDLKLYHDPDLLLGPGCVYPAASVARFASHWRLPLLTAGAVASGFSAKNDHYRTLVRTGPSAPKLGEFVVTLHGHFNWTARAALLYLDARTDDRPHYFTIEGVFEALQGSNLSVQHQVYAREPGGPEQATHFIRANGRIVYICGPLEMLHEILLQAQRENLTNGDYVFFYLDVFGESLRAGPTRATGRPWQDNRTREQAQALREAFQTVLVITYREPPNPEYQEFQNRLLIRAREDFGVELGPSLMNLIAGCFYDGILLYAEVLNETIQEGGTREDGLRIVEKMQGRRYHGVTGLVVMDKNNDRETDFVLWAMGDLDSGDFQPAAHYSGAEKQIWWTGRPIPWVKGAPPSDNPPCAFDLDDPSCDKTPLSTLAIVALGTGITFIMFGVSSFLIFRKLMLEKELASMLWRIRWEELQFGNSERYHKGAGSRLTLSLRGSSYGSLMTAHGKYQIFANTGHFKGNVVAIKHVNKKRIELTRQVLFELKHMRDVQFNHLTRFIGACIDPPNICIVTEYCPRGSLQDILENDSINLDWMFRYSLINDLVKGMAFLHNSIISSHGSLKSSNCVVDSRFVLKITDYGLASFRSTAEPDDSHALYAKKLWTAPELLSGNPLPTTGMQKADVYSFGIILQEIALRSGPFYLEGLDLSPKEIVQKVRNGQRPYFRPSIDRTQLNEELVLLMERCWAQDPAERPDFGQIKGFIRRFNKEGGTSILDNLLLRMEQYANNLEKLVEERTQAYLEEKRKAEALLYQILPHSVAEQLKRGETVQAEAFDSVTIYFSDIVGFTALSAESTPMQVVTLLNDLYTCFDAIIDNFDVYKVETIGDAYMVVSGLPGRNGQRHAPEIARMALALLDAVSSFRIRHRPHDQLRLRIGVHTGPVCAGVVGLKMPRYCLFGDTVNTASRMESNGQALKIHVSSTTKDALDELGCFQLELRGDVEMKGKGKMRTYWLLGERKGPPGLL

Test [9] is described as follows: NS1 protein of Zika virus - qHTS assay to identify small molecule inhibitors in human HEK 293 cells (AID 1347053).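 Also: plate controls were infected untreated cells for no effect and uninfected cells for full effect; nearly all actives have a fitted effect of over 55% in size.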 The gist of the method: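 HEK 293; 20 h pre-culture, 37 C/5% CO2; cpd 1 h pre-infection; ZIKV MR766, MOI = 0.5, 24 h, 37 C; TR-FRET NS1 readout (two anti-NS1 Abs); norm. to no-virus vs infected.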
Test [10] is described as follows: qHTS profiling of the MIPE4 collection as inhibitors of Plasmodium falciparum (3D7) proliferation (AID 743344; call rule not given here;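 also: scaled between DMSO vehicle wells and 0.29 µM artemisinin as full inhibition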). The settings on record: P. falciparum 3D7 in erythrocytes, SYBR Green DNA fluorescence, 72 h; at 28.5 µM (top of the series). The gist of the method: (§1)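 Erythrocytes infected with P. falciparum (0.3% parasitemia, 2.5% hematocrit) incubated with compounds 72 h at 37 C, 5% CO2. Lysis with saponin/Triton buffer containing SYBR Green I, overnight at room temperature in the dark; DNA fluorescence (485/535 nm) normalised to 0.29 uM artemisinin and DMSO.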

Test [11] in a line: qHTS profiling of the MIPE4 collection as inhibitors of Plasmodium falciparum (DD2) proliferation (AID 743345; call rule not given here). Conditions: P. falciparum Dd2 in erythrocytes, SYBR Green DNA, 72 h; at 28.5 µM (top of the series). The gist of the method: as §1
Test [12] can be described thus: qHTS profiling of the MIPE4 collection as inhibitors of Plasmodium falciparum (DD2) proliferation (Rep 2) (AID 743346; call rule not given here). The settings on record: P. falciparum Dd2 in erythrocytes, SYBR Green DNA, 72 h; at 28.5 µM (top of the series). The gist of the method: as §1
Test [13] can be described thus: qHTS profiling of the MIPE4 collection as inhibitors of Plasmodium falciparum (HB3) proliferation (AID 743347; call rule not given here;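 also: plate controls were DMSO vehicle wells for no effect and artemisinin wells for full effect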). Conditions: P. falciparum HB3 in erythrocytes, SYBR Green DNA, 72 h; at 28.5 µM (top of the series). The gist of the method: as §1

Records with an inconclusive call do not appear. Activity calls are given as the source filed them. Unless noted, calls follow the shape of the dose curve; as a rule, active = well fitted curve in the direction sought with a large enough effect; inconclusive = small, poorly fitted or top-dose-only effect, or another doubt; inactive = no such curve, though single readings can be large; an effect the other way counts as inactive or inconclusive.

Sequence of Atrial natriuretic peptide receptor 1 (Homo sapiens) (P16066 whole entry, looked up): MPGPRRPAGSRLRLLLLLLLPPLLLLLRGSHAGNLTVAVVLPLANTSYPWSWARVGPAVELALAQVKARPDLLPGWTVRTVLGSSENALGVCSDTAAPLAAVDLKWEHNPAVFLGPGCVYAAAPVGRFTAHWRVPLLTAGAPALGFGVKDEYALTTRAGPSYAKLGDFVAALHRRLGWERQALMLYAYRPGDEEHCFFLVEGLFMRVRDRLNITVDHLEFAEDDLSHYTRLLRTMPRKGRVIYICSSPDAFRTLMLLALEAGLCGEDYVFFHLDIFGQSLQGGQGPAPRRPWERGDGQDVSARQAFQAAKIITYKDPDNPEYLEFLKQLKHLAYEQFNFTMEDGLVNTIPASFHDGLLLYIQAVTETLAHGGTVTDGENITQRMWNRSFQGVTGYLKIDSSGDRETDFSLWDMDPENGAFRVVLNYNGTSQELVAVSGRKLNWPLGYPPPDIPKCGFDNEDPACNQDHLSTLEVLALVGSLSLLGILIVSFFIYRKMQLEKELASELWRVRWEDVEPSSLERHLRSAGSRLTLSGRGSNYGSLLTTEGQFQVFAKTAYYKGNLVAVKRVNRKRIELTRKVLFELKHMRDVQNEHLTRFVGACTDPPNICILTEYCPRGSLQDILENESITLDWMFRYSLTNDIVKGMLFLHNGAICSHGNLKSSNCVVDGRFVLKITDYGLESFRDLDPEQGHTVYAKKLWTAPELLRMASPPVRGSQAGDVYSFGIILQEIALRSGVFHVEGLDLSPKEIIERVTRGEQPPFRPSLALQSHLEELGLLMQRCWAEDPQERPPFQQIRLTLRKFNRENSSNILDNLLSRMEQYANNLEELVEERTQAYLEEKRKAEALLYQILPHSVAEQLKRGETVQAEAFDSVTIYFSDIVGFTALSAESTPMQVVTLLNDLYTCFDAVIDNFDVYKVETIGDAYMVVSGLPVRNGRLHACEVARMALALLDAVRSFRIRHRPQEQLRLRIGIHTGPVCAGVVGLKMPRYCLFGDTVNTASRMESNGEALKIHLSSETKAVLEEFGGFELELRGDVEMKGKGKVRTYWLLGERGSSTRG
T1 sequence (P35557 whole entry, looked up): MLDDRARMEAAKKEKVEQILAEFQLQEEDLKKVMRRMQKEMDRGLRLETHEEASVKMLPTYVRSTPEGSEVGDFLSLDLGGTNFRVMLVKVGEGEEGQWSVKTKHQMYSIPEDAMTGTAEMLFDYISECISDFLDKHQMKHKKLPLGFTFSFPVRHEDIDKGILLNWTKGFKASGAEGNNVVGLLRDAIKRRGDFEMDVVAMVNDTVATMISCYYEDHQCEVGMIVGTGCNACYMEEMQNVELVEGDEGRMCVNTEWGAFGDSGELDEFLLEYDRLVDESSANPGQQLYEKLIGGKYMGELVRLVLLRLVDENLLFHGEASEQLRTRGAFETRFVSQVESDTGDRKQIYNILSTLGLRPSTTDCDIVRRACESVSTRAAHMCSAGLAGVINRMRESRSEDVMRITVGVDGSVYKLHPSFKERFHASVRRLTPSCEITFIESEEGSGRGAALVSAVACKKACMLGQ
T1 sequence (Q14397 whole entry, looked up): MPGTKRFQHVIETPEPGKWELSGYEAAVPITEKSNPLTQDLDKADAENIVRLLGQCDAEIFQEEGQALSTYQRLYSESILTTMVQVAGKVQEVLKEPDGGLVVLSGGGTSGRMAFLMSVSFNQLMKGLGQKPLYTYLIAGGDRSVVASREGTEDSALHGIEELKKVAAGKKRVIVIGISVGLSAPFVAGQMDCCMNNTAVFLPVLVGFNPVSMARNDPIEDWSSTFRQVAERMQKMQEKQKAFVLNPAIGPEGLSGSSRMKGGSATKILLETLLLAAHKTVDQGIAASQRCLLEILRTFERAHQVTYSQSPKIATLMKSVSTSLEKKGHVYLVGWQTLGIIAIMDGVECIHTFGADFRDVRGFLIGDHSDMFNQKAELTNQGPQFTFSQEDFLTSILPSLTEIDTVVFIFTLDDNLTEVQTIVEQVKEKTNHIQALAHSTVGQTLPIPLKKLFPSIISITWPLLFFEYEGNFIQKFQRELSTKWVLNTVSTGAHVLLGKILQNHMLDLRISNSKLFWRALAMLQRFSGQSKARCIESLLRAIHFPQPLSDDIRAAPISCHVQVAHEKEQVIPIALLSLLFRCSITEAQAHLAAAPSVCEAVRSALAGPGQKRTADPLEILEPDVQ

With `C[C@@]1(C2CCCC2)Cc2cc(OCC(=O)O)c(Cl)c(Cl)c2C1=O`, the Potency result in [1], in test [2], in test [4], in test [5], in test [6] and in test [7] was “inactive” each time. Besides, in test [8], the Potency result was “inactive”. Also, the max response in test [3] is 33.9% (inactive).
With `C=CCN1CCc2c(cc(O)c(O)c2Cl)C(c2ccccc2)C1` (configuration not stated), the Potency entry in test [1], in [2], in test [4], in test [5], in test [6] and in test [7] was “inactive” each time. Moreover, the Potency entry in test [8] is “inactive”.
With `COc1ccccc1N1CCN(CCCCNC(=O)c2ccc3ccccc3c2)CC1`, the Potency result in test [1], in test [2], in test [4], in test [5], in test [6] and in [7] was “inactive” in each case. In addition, the Potency result in test [9] is “inactive”. Moreover, the max response in test [3] was 17.6% (inactive).
As to `CO/N=C(\C(=O)N[C@@H]1C(=O)N2C(C(=O)O)=C(CSc3nc(=O)c(O)nn3C)CSC12)c1csc(N)n1` (some centres not stated), the Potency entry in test [1], in [2], in [4], in [5], in [6] and in test [7] was “inactive” each time. In addition, in test [8], the Potency entry is “inactive”. In [3], the max response is 32.5% (inactive).
For `C[C@H](NC(=O)/C(C#N)=C/c1ccc(O)c(O)c1)c1ccccc1`, the Potency result in test [1], in [2], in [4], in test [5], in [6] and in test [7] was “inactive” throughout. Also, the Potency result in [9] was “inactive”. Also, the max response in [3] was -11% (inactive).
Consider `Cn1cc(C(F)(F)F)nc1-c1ccc(OCC(O)CNCCOc2ccc(O)c(C(N)=O)c2)cc1` (configuration not stated), for which the Potency result in test [1], in test [2], in test [4], in test [5], in test [6] and in [7] was “inactive” throughout. Moreover, the Potency result in [8] is “inactive”. The max response in test [3] is 26.1% (inactive).
With `COc1cc(N)c(Cl)cc1C(=O)OCCN1CCCCC1`, the Potency entry in test [1], in [2], in test [4], in test [5], in test [6] and in test [7] was “inactive” in each case. Further, in test [8], the Potency entry is “inactive”. Moreover, the max response in test [3] is 4.04% (inactive).
In the case of `CC(=O)O[C@H]1Cc2ccccc2N(C(N)=O)c2ccccc21`, the Potency entry in [1], in [2], in test [4], in test [5], in test [6] and in [7] was “inactive” each time. The Potency entry in test [9] was “inactive”. Moreover, in [3], the max response is 18.2% (inactive).
With `Nc1nc2c(nc(Br)n2C2OC3COP(=O)(O)O[C@@H]3C2O)c(=O)[nH]1` (some centres not stated), the Potency entry in [1], in [2], in test [4], in [5], in [6] and in [7] was “inactive” throughout. Further, in [8], the Potency result was “inactive”. Further, in test [3], the max response was 9.58% (inactive).
As to `N[C@H](C(=O)O)c1cc(O)cc(O)c1`, the Potency entry in [1], in test [2], in test [4], in test [5], in test [6] and in test [7] was “inactive” in each case. Besides, the Potency entry in test [8] is “inactive”.
In the case of `C[C@]12C=CC(=O)C=C1CC[C@@H]1C2=CC[C@]2(C)[C@@H](C(=O)CN3CCN(c4cc(N5CCCC5)nc(N5CCCC5)n4)CC3)CC[C@@H]12`, the Potency entry in test [1], in [2], in test [4], in [5], in test [6] and in [7] was “inactive” each time. In addition, the Potency result in test [9] is “inactive”.
For the molecule `CN(C)CCC(c1ccc(Br)cc1)c1ccccn1` (configuration not stated), the Potency result in test [2], in test [4], in test [5], in test [6], in test [7] and in [9] was “inactive” throughout. The max response in test [3] was 11.9% (inactive).
Consider `O=C(N[C@@H](Cc1ccccc1)C(=O)CCl)OCc1ccccc1`, for which the Potency entry in test [1], in test [2], in test [4] and in test [5] was “inactive” in each case. The Potency in test [6] is 3.29 µM (active); in test [7], 10.7 µM (active); in test [8], 4.14 µM (active).
As to `CC(=O)SC1CC2=CC(=O)CC[C@]2(C)C2CC[C@@]3(C)C(CC[C@@]34CCC(=O)O4)C12` (some centres not stated), the Potency entry in [1], in [2], in test [4], in [5], in test [6] and in test [7] was “inactive” throughout. Also, the Potency entry in test [9] is “inactive”. Moreover, the max response in test [3] is 7.64% (inactive).
`NC1CONC1=O` (configuration not stated): the Potency entry in [2], in test [4], in test [5], in [6], in test [7] and in test [8] was “inactive” in each case. The Potency entry in test [9] was “inactive”. Besides, the max response in [3] is 13.9% (inactive). In [10], the parasite growth, % of DMSO control amounted to 94.2%. In [11], this molecule registered a parasite growth remaining, % of DMSO control (lower = more inhibition) of 99.7%. Further, the parasite growth, % of control (lower = inhibition) in [12] was found to be 78.4%. In [13], this molecule registered a growth, % of control of 106%.
In the case of `CCCn1c(=O)c2[nH]c(C3CCCC3)nc2n(CCC)c1=O`, the Potency result in test [1], in test [2], in test [4], in [5], in test [6] and in [7] was “inactive” throughout. The Potency result in [9] is “inactive”. Besides, the max response in [3] was 13.8% (inactive).
As for `Nc1ncnc2c1nc(Sc1ccc(Cl)cc1)n2[C@H]1OC2COP(=O)(O)O[C@@H]2C1O` (some centres not stated), the Potency result in test [1], in [2], in test [4], in test [5], in [6] and in test [7] was “inactive” each time. The Potency result in test [9] is “inactive”. Moreover, in [3], the max response was 39.2% (inactive).
On to `COC(=O)[C@H](NC(=O)c1cc(-c2ccccc2)nc2ccccc12)c1ccccc1`, for which the Potency result in test [1], in test [2], in [4], in test [5], in test [6] and in test [7] was “inactive” throughout. Besides, the Potency entry in test [8] was “inactive”. Besides, the max response in test [3] is 9.97% (inactive).
Consider `CCCC[C@@]1(C2CCCC2)Cc2cc(OCC(=O)O)c(Cl)c(Cl)c2C1=O`, for which the Potency entry in test [2], in [4], in [5], in test [6], in test [7] and in [9] was “inactive” throughout. The max response in test [3] was 8.17% (inactive).
Consider `CCCCCCCC/C=C\CCCCCCCC(=O)NCCc1ccc(O)c(O)c1`, for which the Potency result in [1], in [2], in test [4], in test [5], in test [6] and in test [7] was “inactive” throughout. Further, the Potency result in test [9] is “inactive”. Further, the max response in test [3] was 7.46% (inactive).
In the case of `O=C(O)/C=C/c1ccc(O)c(O)c1`, the Potency result in test [1], in [2], in [4], in test [5], in test [6] and in test [7] was “inactive” throughout. In [9], the Potency entry was “inactive”.
As for `O[Si](CCCN1CCCCC1)(c1ccc(F)cc1)C1CCCCC1` (configuration not stated), the Potency entry in [1], in test [2], in test [4], in test [5], in [6] and in test [7] was “inactive” in each case. For the same molecule, in [9], the Potency result is “inactive”.
For `N=C(N)c1ccc(OCCCCCOc2ccc(C(=N)N)cc2)cc1` (tested in a mixture with another compound), the Potency entry in test [1], in [2], in test [4], in test [5], in test [6] and in test [7] was “inactive” in each case. In test [9], the Potency entry was “inactive”. In addition, in [3], the Potency was 0.562 µM (active).
As for `CN1CCc2cc(Cl)c(O)cc2[C@@H](c2ccccc2)C1`, the Potency entry in [1], in test [2], in test [4], in [5], in test [6] and in test [7] was “inactive” throughout. In addition, the Potency result in test [8] was “inactive”.
